The text below walks through data of PubChem BioAssay AID651947 (Broad Institute, 2012).

Structures are written as SMILES. Potency and affinity values are given separately. Results filed as inconclusive are left out. A number with no mark means an inactive call.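 The calls were made as follows: active = luminescence drop in HepG2 cells whose fitted half-effect dose is at most twice the top valid dose; inconclusive = flat curve with 30 to 70% signal loss, or unreliable fit; inactive = the rest.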

A short description of the experiment: cytotoxicity in HepG2 cells, dose response, cytotoxicity control, cell-based, plate reader, dry powder (AID 651947). Particulars: HepG2 viability, ATP luminescence (CellTiter-Glo), 48 h, active compounds read low; at 26 µM unless noted. (In ATP-based viability assays light output follows the ATP content of the culture.)
Turning to `COc1ccccc1-c1nnc(SCc2ccccn2)o1`, the max activity was -21.6%.
`c1ccc(COc2nnc(-c3ccccc3)o2)cc1`: the max activity was -50.7% [at 1.6 µM].
In the case of `COc1ccc(CSc2nnc(-c3ccc(Cl)cc3)o2)nc1`, the max activity was 20.3% [at 0.8 µM].
As for `COc1cccc(-c2nnc(SCc3ccccn3)o2)c1`, the max activity is 26.5% [at 1.6 µM].
For `COCCSc1nnc(-c2ccccc2)o1` the value was 27.8% [at 0.195 µM]; for `c1ccc(-c2ccc(CSc3nnc(-c4ccccc4)o3)cc2)cc1`, -30.5% [at 0.38 µM]; for `FC(F)(F)Oc1ccc(-c2nnc(SCc3ccccc3)o2)cc1`, 21.1% [at 12 µM].
In the case of `c1ccc(CSc2nnc(-c3cccnc3)o2)nc1` it was -43.9%; in that of `c1ccc(CNCCSc2nnc(-c3ccccc3)o2)cc1`, -50.5% [at 1.6 µM]; in that of `c1ccc(-c2nnc(SCCN3CCOCC3)o2)cc1`, -7.63% [at 0.38 µM].
Regarding `Fc1cccc(CSc2nnc(-c3ccccc3)o2)c1`, the max activity is -9.21% [at 12 µM].
As for `Clc1cccc(CSc2nnc(-c3ccccc3)o2)c1`, the max activity is -32.2% [at 0.195 µM].
For `FC(F)(F)Oc1cccc(-c2nnc(SCc3ccccc3)o2)c1` the value was -17.6% [at 0.195 µM].
In the case of `c1ccc(-c2nnc(SCC3CC3)o2)cc1` it was 18.8% [at 0.38 µM]; in that of `N#Cc1ccccc1CSc1nnc(-c2ccccc2)o1`, 22.9% [at 3 µM].
As for `CS(=O)(=O)c1cccc(-c2nnc(SCc3ccccc3)o2)c1`, the max activity was 26.3% [at 0.8 µM].
For the compound `c1ccc(CSc2nnc(-c3cnco3)o2)cc1`, the max activity is -31.7% [at 12 µM].
`CSc1nnc(-c2ccccc2)o1`: the max activity was -44.9% [at 60 µM].
Consider `FC(F)(F)c1cccc(CSc2nnc(-c3ccccc3)o2)c1`, for which the max activity was -34.6% [at 1.6 µM].
`c1ccc(-c2nnc(SCCC3OCCCO3)o2)cc1`: the max activity is 12.9% [at 0.8 µM].
Consider `Fc1cccc(-c2nnc(SCc3ccccn3)o2)c1`, for which the max activity was 26.1% [at 12 µM].
Regarding `Fc1ccccc1-c1nnc(SCc2ccccc2)o1`, the max activity was -29.8% [at 0.195 µM].
In the case of `c1ccc(-n2cc(CSc3nnc(C4CCCC4)o3)nn2)cc1`, the max activity was 20.3% [at 0.38 µM].
`c1ccc(-c2nnc(SCc3ccncc3)o2)cc1`: the max activity was -21.6% [at 0.38 µM].
In the case of `c1ccc(CSc2nnc(-c3ccco3)o2)cc1` it was -42.4% [at 6 µM]; in that of `CS(=O)(=O)c1cccc(CSc2nnc(-c3ccccc3)o2)c1`, -12.6% [at 0.38 µM].
For `c1ccc(CSc2nnc(-c3ccccn3)o2)cc1` the value was -20.9% [at 1.6 µM].
In the case of `Clc1ccccc1-c1nnc(SCc2ccccc2)o1`, the max activity was -37.6% [at 6 µM].
For `COc1ccc(-c2nnc(SCc3ccccn3)o2)cc1` the value was -23.2% [at 1.6 µM]; for `c1ccc(CSc2nnc(-c3cccs3)o2)cc1`, -27.2% [at 12 µM].
As to `c1ccc(CSc2ncc(-c3ccccc3)o2)cc1`, the max activity was -32.2% [at 0.195 µM].
As for `c1ccc(CSc2nnc(-c3cc4ccccc4o3)o2)cc1`, the max activity was 34.2% [at 6 µM].
On to `c1ccc(-c2nnc(SCCN3CCCC3)o2)cc1`, for which the max activity was -61.1% [at 0.8 µM].
Regarding `CC(C)c1nnc(SCc2ccccc2)o1`, the max activity is 28.6% [at 0.38 µM].
As to `Cc1ccc(-c2nnc(SCc3ccccn3)o2)cc1`, the max activity was -42.6% [at 0.38 µM].
